High-throughput results deposited in PubChem by National Center for Advancing Translational Sciences (NCATS).
This is a sample that favours compounds with a hit; in the whole collection about 4.6% have one here.
D1 potentiator: Potentiators of Human D1 Dopamine Receptor: qHTS | potentiation, % at 10 µM | HEK293 TREx D1 cells, calcium flux, dopamine EC20 potentiation | 0.036% of 360,000 active | D(1A) dopamine receptor (Homo sapiens), P21728; in the data active means potentiation above about 30%; further: 0% is about no effect
TRHR enhancer-1: qHTS for Small Molecule Agonists and Allosteric Enhancers of Human TRH Receptor: Primary Screen for Enhancers; TRHR cells, fluo-8 calcium fluorescence, EC20 TRH enhancement; enhancement, % at 2 µM; 0.66% of 360,000 active; in the data active means enhancement above about 30%; further: 0% is about no effect
Target sequence (P34981 whole entry, looked up): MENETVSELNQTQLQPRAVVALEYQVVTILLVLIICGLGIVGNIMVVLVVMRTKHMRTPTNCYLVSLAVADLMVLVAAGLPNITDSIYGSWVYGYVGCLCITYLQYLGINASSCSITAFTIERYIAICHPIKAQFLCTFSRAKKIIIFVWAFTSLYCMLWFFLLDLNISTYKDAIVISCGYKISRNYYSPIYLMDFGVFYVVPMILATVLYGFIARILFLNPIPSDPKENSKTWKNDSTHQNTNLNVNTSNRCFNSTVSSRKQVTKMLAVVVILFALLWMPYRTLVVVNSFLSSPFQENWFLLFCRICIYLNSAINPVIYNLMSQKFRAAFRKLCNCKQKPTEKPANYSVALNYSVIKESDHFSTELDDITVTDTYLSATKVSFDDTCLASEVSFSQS
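Enhancer read-out: after compound pinning and an initial kinetic agonist-mode read, an EC20 of TRH (10 nM final) was injected and fluo-8 calcium signal (Ex 480/Em 530) followed at 1 s/cycle for 100 cycles in TRHR-expressing cells.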
D1 antagonist: Antagonist of Human D 1 Dopamine Receptor: qHTS | 3.2% of 360,000 active | D(1A) dopamine receptor (Homo sapiens), P21728 | activity change, negative = inhibition, % at 10 µM | HEK293 TREx D1 cells, calcium flux, dopamine EC80; stronger effect = lower value | AID 504652, 2011; in the data active means activity change below about -30%; further: on the % scale 0 is the no-effect control and ±100 the full control effect
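Calcium flux readout: force-coupled, inducible Hek293 Trex D1 line, cells induced overnight at 30 C with tetracycline, dye-loaded 30–90 min at RT. Antagonism scored against EC80 dopamine challenge given 180 s after compound.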
D1 ag: Allosteric Agonists of the Human D1 Dopamine Receptor: qHTS; HEK293 T-REx D1 cells, calcium flux, agonist mode; 1% of 360,000 active; activation, % at 2 µM; in the data active means activation above about 30%; further: 0% is about no effect
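Agonism was scored from calcium flux recorded over 180 s (1 read/s) after pintool compound addition, following a 10-cycle baseline. Cells were inducible force-coupled HEK293 TREx D1, plated overnight at 30 C and loaded with no-wash calcium dye.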
TRHR agonist-1: qHTS for Small Molecule Agonists and Allosteric Enhancers of Human TRH Receptor: Primary Screen for Agonists | Thyrotropin-releasing hormone receptor (Homo sapiens), P34981 | TRHR cells, calcium flux fluo-8, FDSS agonist mode | activation, % at 2 µM | 0.18% of 360,000 active; in the data active means activation above about 30%; further: 0% is about no effect
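Read-out: compound-evoked intracellular calcium rise in TRHR cells, fluo-8 dye, kinetic FDSS fluorescence at 1 s/cycle following a 10-cycle baseline. Cells cultured overnight before dye loading (30 min–1.5 h, RT).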
TRHR enhancer-2: qHTS for Small Molecule Agonists and Allosteric Enhancers of Human TRH Receptor: Confirmation Screen for Enhancers | shares compounds with TRHR enhancer-1 | TRH receptor cell assay, enhancer confirmation qHTS | activity change, negative = inhibition, % at 46.1 µM | 970 tested, under 10 active | AID 493076, 2011;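 further: compound effect scored on response to added TRH at EC20 of 10 nM; 0% is about no effect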
TRHR agonist-2: qHTS for Small Molecule Agonists and Allosteric Enhancers of Human TRH Receptor: Confirmation Screen for Agonists; TRHR-expressing cells, agonist activation read-out; Potency, µM (doses to about 46.1 µM), without a hit: at the highest dose activation, hits mostly activators; 8% of 970 active; AID 493078, 2011; shares compounds with TRHR enhancer-1; further: potency means the concentration at half of the fitted maximal effect; 0% is about no effect; nearly all actives have a fitted effect of over 75% in size
An asterisk follows results filed as active; ? = inconclusive; / = no result given. Unless noted, the call rests on the fitted dose curve; in most records, active means well fitted curve in the direction sought with a large enough effect; inconclusive means small, poorly fitted or top-dose-only effect, or another doubt; inactive means no such curve, though single readings can be large; an effect the other way counts as inactive or inconclusive.

SMILES	D1 potentiator	TRHR enhancer-1	D1 antagonist	D1 ag	TRHR agonist-1	TRHR enhancer-2	TRHR agonist-2
COCCn1c(SCC(=O)Nc2ccc3c(c2)OCCO3)nc2c(c1=O)SC(C)C2 (stereo unspecified)	3	18	-17	3	-1	/	/
O=C(Cc1ccccc1)NC1CCN(Cc2ccccc2)CC1	4	61*	-4	6	0	1	-1%
O=C(NNC(=O)c1nn(-c2ccc(F)cc2)ccc1=O)c1ccc(C(F)(F)F)cc1	-2	45*	-1	1	-1	-7	2%
COc1cc(NC(=O)CCN2CCN(C)CC2)cc(OC)c1	-2	-1	2	1	-1	/	/
COc1ccc(Cc2nc3ccc(C(=O)N(C)CCn4ccnc4)cc3o2)cc1OC	-3	41*	3	8	-3	0	-1%
CN1CCS/C1=C\C=C1/SC(=S)N(CC(=O)O)C1=O	-7	2	6	129*	29	23	21µM*
O=C(N/N=C/c1ccc(N2CCOCC2)c([N+](=O)[O-])c1)c1ccc(F)cc1	-1	100*	/	-1	0	7	2%
CCN(CC)c1ccc(NC(=O)c2cccc(C)c2OC)c(C)c1	-1	4	4	2	0	/	/
CCCNC(=O)c1nc(C)n(-c2cc(Cl)ccc2Cl)n1	-4	64*	-9	2	0	1	1%
O=c1[nH]c2cc3ccccc3cc2nc1C(F)(F)F	9	-4	-2	17	29	-2	?
Cc1ccc(-c2csc3nc[nH]c(=S)c23)cc1	-1	0	-8	2	-1	/	/
Cc1onc(-c2ccccc2Cl)c1C(=O)Nc1nnc(Cc2ccc(Cl)cc2)s1	-5	6	-2	1	1	/	/
Cc1nc(S(=O)(=O)N2CCN(C3c4ccccc4-c4ccccc43)CC2)cn1C	6	43*	22	5	1	8	5%
CC(=O)Nc1cc2c(nc1C)nc(C)n2Cc1ccc(Br)cc1	2	46*	-1	4	1	-2	-1%
CCCCN(CC)C(=O)Cn1cnc2sc(C)c(S(=O)(=O)N3CCC(C)CC3)c2c1=O	-4	-3	5	5	2	/	/
COc1cccc(CNC(=O)c2cc3c(s2)-c2ccccc2OC3)c1	-6	1	-11	2	0	/	/
CCCCCCc1cc2cc(C(=O)Nc3ccccc3)c(=O)oc2cc1O	-6	-10	-8	7	30*	5	1%
O=C(O)CCCC(=O)N1N=C(c2ccccc2)CC1c1ccc2nccnc2c1 (stereo unspecified)	-1	46*	6	3	0	1	0%
C#CCN(C)CC/C=C1\c2ccccc2CSc2ccccc21	-23	-3	-2	3	74*	-6	1%
CC1CC(C)CN(C(=O)COC(=O)c2ccc(Cl)nc2)C1 (stereo unspecified)	-5	45*	-18	1	1	-1	1%
CCC(C)(C)n1nnnc1C(c1cc2ccc(OC)cc2[nH]c1=O)N1CCc2ccccc2C1 (stereo unspecified)	13	-1	-4	1	0	/	/
Cc1cc(C)nc(NC(=O)/C=C/c2cccs2)c1	4	0	-12	0	-1	/	/
Cc1nc(C(F)(F)F)ccc1C(=O)Nc1ccc(C(F)(F)F)cn1	3	1	-9	2	1	/	/
COc1ccc(CCNC(=O)CSc2nc(N)c(C#N)c(-c3cccs3)c2C#N)cc1OC	-5	26	0	1	141*	0	0%
Cn1cc(S(=O)(=O)c2cccc(Cl)c2)c(=O)c2cc(F)c(N3CCN(c4ccccc4)CC3)cc21	0	59*	9	4	-1	1	0%
NC(=O)c1ccc(F)cc1	-4	59*	4	4	2	6	-1%
